This note sets out measurements from PubChem BioAssay AID504660 (National Center for Advancing Translational Sciences (NCATS), 2011).

Each structure is given as a SMILES string. “And” between values parts separate entries of the source, which are not always exact repeats. Identical values can stand only once. Hit rate of the full screen: of about 360,000 compounds, about 3,700 (1%) were called active. This is one part of a sample in which actives are shown more often than they occur. No stated cut-off is given here; in the data, active means activation above about 30%; inactive means the rest.

For this test, the target named is D(1A) dopamine receptor (Homo sapiens) (UniProt P21728). Put plainly: Allosteric Agonists of the Human D1 Dopamine Receptor: qHTS. Further: 0% is about no effect. As to conditions: HEK293 T-REx D1 cells, calcium flux, agonist mode; at 2 µM; stronger effect = higher value. Summed up: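 Tetracycline-induced HEK293 TREx D1 cells, force-coupled to calcium signalling, were dye-loaded with a no-wash calcium kit. Compound was pin-added after a 10 s baseline. Fluorescence was read kinetically at 1 cycle/s for 180 s, with calcium rises flagged as agonism.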
Sequence of D(1A) dopamine receptor (Homo sapiens) (P21728 whole entry, looked up): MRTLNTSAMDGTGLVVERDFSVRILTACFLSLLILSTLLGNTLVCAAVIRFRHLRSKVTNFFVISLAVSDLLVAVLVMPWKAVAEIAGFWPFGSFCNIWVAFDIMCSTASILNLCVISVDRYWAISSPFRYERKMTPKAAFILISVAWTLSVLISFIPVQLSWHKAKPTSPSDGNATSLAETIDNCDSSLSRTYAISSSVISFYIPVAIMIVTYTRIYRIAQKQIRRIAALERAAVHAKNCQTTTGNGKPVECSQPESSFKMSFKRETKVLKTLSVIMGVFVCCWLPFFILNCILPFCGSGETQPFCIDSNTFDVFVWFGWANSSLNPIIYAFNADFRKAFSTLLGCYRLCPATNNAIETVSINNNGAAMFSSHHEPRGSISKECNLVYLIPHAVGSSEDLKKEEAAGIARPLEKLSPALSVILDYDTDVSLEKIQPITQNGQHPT
Take `CC1CCN(S(=O)(=O)c2ccc3c(c2)N(CC(=O)NCc2ccccc2Cl)C(=O)CO3)CC1`: the activation is -2.16% (inactive). As for `COc1ccc(S(=O)(=O)NCCSc2nnnn2-c2ccccc2)cc1`, the figure is 2.54% (inactive); as for `COc1ccc(C(=O)CSc2n[nH]c(N)n2)cc1`, -2.12% (inactive); as for `CCC(=O)c1ccc(OCC(=O)N(CC)CC2COc3ccccc3O2)cc1` (stereo not given), 3.24% (inactive). As for `O=c1c2ccccc2[nH]c(=S)n1CCN1CCC(=C(c2ccc(F)cc2)c2ccc(F)cc2)CC1`, the figure is 0.942% (inactive); as for `CC(=O)N1c2ccccc2N(Cc2ccc([N+](=O)[O-])cc2)C(=O)C1(C)C`, 2.19% (inactive); as for `CCCCCCCCCCOC(=O)C[N+](C)(C)CC1CCCCC1O` (stereo not given), 31.1% (active).

As for `CSc1ccccc1-c1nnc(NC(=O)c2ccc3c(c2)OCCO3)o1`, the activation is 0.0799% (inactive).

On to `CCOC(=O)c1c(C)oc2nc(C)nc(N3CCN(c4ccc(OC)cc4)CC3)c12`, for which the activation was 0.866% (inactive). The same measure for `COc1ccccc1Cn1c(CO)nc2ccccc21`: 2.48% (inactive); for `CCOc1ccc(CNC(=O)Cn2cc3c(n2)-c2c(oc(C(=O)N4CCCC4)c2C)CC3)cc1`: 0.642% (inactive). As to `COC(=O)CC1=NN(c2nc(C)cc(C)n2)C(=O)C1`, the activation is 13.3% (inactive). The same measure for `Cc1noc2ncnc(NCc3ccccc3Cl)c12`: 21.4% (inactive); for `CCOc1ccccc1CNC(=O)C1CCCN(S(=O)(=O)c2ccc3c(ccn3C)c2)C1` (stereo not given): 4.08% (inactive). Turning to `Cc1ccc(C)c(N2C(=O)N(Cc3c(F)cccc3Cl)c3ccccc3S2(=O)=O)c1`, the activation was 5.6% (inactive). For `COc1cccc(C(=O)NC(=O)Nc2nc(C)cc(C(F)(F)F)n2)c1`, the activation is 2.89% (inactive).

As for `O=C(NCCCN1CCOCC1)c1ccc2c(c1)N(Cc1cccc(F)c1)C(=O)c1ccccc1S2`, the activation was 37.5% (active). Regarding `COc1cc(OC)c(-n2cc(-c3ccc(Cl)cc3)[nH]c2=O)cc1Cl`, the activation was 87.1% (active). As for `O=C(NC1CC(=O)N(c2ccc(F)cc2)C1)c1cccs1` (stereo not given), the figure is 1.75% (inactive); as for `COC(=O)c1c(NC(C)=O)sc(C(=O)Nc2ccccc2OC)c1C`, 2.77% (inactive).

On to `Cc1ccccc1CSc1nnc(-c2ccccc2)c(=O)[nH]1`, for which the activation is 0.158% (inactive). As for `CCOC(=O)c1c(NC(=S)Nc2ccccc2)sc2c1CCN(C)C2`, the figure is 32.3% (active); as for `CC1(c2ccc3ccccc3c2)NC(=O)N(CC(N)=O)C1=O` (stereo not given), 3.93% (inactive).

For `Cc1noc(C)c1-c1ccc2ncnc(NCc3ccc(F)c(F)c3)c2c1`, the activation is 131% (active). As for `O=S(=O)(c1ccc2c(c1)OCCCO2)N1CCN(S(=O)(=O)c2c(F)cccc2F)CC1`, the figure is 7.42% (inactive); as for `O=C(CC(c1cccs1)N1Cc2ccccc2C1=O)Nc1ccc(F)c(F)c1` (stereo not given), 10.6% (inactive); as for `CCN(CC)CCN(C(=O)c1ccc(N2C(=O)CCC2=O)cc1)c1nc2cc3c(cc2s1)OCO3`, 5.63% (inactive).

With `COc1ccc(C2COC(=O)C2=N)c(NC(=O)c2ccccc2)c1` (stereo not given), the activation is 0.266% (inactive).

For `Cc1ccc2c(c1)N(C(=O)CCC(=O)NCc1ccccc1F)CC(C)O2` (stereo not given), the activation is 1.03% (inactive). The same measure for `CC(NC(=S)Nc1ccc(OC(F)F)cc1)c1ccc(F)cc1` (stereo not given): 41.7% (active). The same measure for `CN(C(=O)CSc1nnnn1-c1ccccc1)C1CCCCC1`: 0.493% (inactive). `Cc1cccc(C)c1Nc1c(-c2ccccc2O)nc2ncccn12`: the activation was -0.792% (inactive) and 1.73% (inactive). The same measure for `CCOc1ccc(C(O)Cn2c(=N)n(CCN3CCCCC3)c3ccccc32)cc1` (stereo not given): 0.859% (inactive). For the molecule `Cc1ccc(CN2CCC(CNC(=O)c3cnn(-c4ccc(C)cc4)c3C3CCN(C(=O)OC(C)(C)C)CC3)CC2)cc1`, the activation is 33.1% (active). With `Cc1cc(C)c(NC(=O)CSc2nc3nccnc3c(=O)n2CCc2c[nH]c3ccccc23)c(C)c1`, the activation was 2.34% (inactive). Regarding `COc1ccc(N2CCN(c3cc(C)nc4nncn34)CC2)cc1`, the activation is 5.83% (inactive). The same measure for `COc1ccc(CN2CCC(n3nccc3NC(=O)CCCc3ccccc3)CC2)cc1C`: 37.7% (active); for `Cc1ccc2nc(COc3cccc(NC(=O)Nc4ccc(C)c(Cl)c4)c3)cc(=O)n2c1`: -0.44% (inactive). The same measure for `COc1ccccc1S(=O)(=O)c1c(C)cc(C)[nH]c1=O`: 3.01% (inactive); for `COc1ccc(N2CCN(C(=O)[C@@H](NC(=O)c3cc(OC)cc(OC)c3)C(C)C)CC2)cc1`: -0.0979% (inactive); for `Cc1ccc2nc(COc3cccc(NC(=O)c4ccccc4Cl)c3)cc(=O)n2c1`: 0.0743% (inactive). As for `CC(=O)Nc1cc(C(=O)NCc2ccc(F)cc2)ccc1Sc1ccc(F)cc1`, the activation was -2.57% (inactive).

`CCOc1ccc(-c2cc(C)n3nc(C(=O)Nc4ccc(C)c(C)c4)cc3n2)cc1`: the activation was 0.877% (inactive). As for `CC(C)Cc1cc(C(=O)Nc2cc(Br)ccc2O)no1`, the figure is -1.17% (inactive).

`CCCCCCCCCCOC(=O)Cn1c(COc2cccc(OC)c2)[n+](C)c2ccccc21`: the activation is 116% (active).

Turning to `CCOC(=O)C1CCN(c2ncnc3c2c(-c2ccccc2)cn3-c2cccc(C)c2)CC1`, the activation was -1.59% (inactive). In the case of `CCOC(=O)CNC(=O)c1cc2c(=O)n3cccc(C)c3nc2s1`, the activation is -0.0788% (inactive). The same measure for `O=C(CSc1nc2ccccc2nc1Cc1ccccc1)N1CCCCC1`: 4.62% (inactive); for `CN1C(=O)c2cccc3c(N)ccc(c23)C1=O`: 219% (active).

For `O=C(c1cccnc1)N1CCN(S(=O)(=O)c2cccs2)CC1`, the activation is 1.36% (inactive). As for `COc1cc(CNCCSc2nnnn2C)ccc1OCc1ccc(Cl)cc1Cl`, the figure is 48.2% (active); as for `CN(C)CCCn1c(SCc2ccc(Cl)cc2)nnc1-c1ccncc1`, 0.237% (inactive). As for `Cc1ccc(-c2noc(CSc3nnnn3-c3ccccc3)n2)cc1`, the activation is 45.5% (active). As for `COc1ccccc1Cc1nc2ccccc2nc1SCC(=O)N1CCCc2ccccc21`, the figure is 0.349% (inactive).

Take `COCc1cc(C)nc(SCC(=O)Nc2cccc(C)c2)c1C#N`: the activation was 1.7% (inactive). The same measure for `COc1ccc(NC(=O)Nc2cccc(-c3noc(C)n3)c2)cc1`: -0.581% (inactive); for `COc1cc(N2CCCC2)c(OC)cc1/C=C(/C#N)c1cccc(Br)c1`: 34.6% (active); for `Cc1ccc(C(=O)N2c3ncnn3C3(CCCCC3)[C@@H]3CCCC[C@@H]32)cc1`: -0.224% (inactive). Turning to `Cc1cc(C)cc(NC(=O)N(C)Cc2ccccc2)c1`, the activation is 2.04% (inactive). As to `CCc1ccc(NC(=O)CCCc2nnc3n(CCCOC)c(=O)c4sccc4n23)cc1`, the activation was 2.87% (inactive). As for `CN(c1ccccc1)c1ccc(/C=c2\s/c(=C(/C#N)C(=O)C(C)(C)C)n(Cc3ccco3)c2=O)cc1`, the figure is 86% (active); as for `CCOc1ccccc1C(=O)NC1(C(F)(F)F)C(=O)Nc2c1c(=O)[nH]c(=O)n2-c1ccc(F)cc1` (stereo not given), 0.807% (inactive). `O=C(CCc1nc(CN2CCN(S(=O)(=O)c3ccc(Cl)cc3)CC2)no1)N1CCCCC1`: the activation is 12.7% (inactive). With `CN(C)c1ccc(NC(=O)CSc2nc(-c3ccco3)cc(C(F)(F)F)n2)cc1`, the activation is -0.482% (inactive).

As to `CCOC(=O)c1cc(-c2ccccc2)n(CCC(=O)Nc2ccccc2CC)c1C`, the activation is 5.65% (inactive). The same measure for `CC(=O)N1CCc2cc(Br)cc(S(=O)(=O)CCC(=O)NCCc3ccc(Cl)cc3)c21`: 1.1% (inactive); for `Cc1ccc(C(=O)NC2CCN(C#N)CC2)cc1`: -0.099% (inactive); for `COc1ccc(S(=O)(=O)c2c(Nc3cccc(Cl)c3)sc(C(=O)c3ccccc3)c2N)cc1`: 75.8% (active). As to `Cc1ccccc1CNC(=O)C(=O)NCC(c1cccs1)S(=O)(=O)c1cccs1` (stereo not given), the activation was 25.2% (inactive). Turning to `O=C(c1cccs1)c1cn(CCOc2ccc(Cl)cc2)c2ccccc12`, the activation was -1.61% (inactive). The same measure for `COC(=O)c1ccccc1NC(=O)CN(Cc1ccc(Cl)cc1)S(C)(=O)=O`: 3.99% (inactive); for `CCOc1ccc(C(=O)NC2CCN(C(=O)Nc3ccccc3OC)CC2)cc1`: 0.137% (inactive); for `CCCN1CCN(CCCNC(=O)c2ccc3nc(Cc4ccccc4)oc3c2)CC1`: 4.88% (inactive). The same measure for `Cc1oc(-c2ccccc2F)nc1CN1CCC(C(=O)NCCc2ccc(Cl)cc2)CC1`: 34.8% (active); for `Cc1ccc(-c2noc(CSc3nnc(-c4ccc(Cl)cc4)n3C)n2)cc1`: -2.32% (inactive). With `COc1cccc(NC(=O)C(=O)NCC(c2ccc3c(c2)OCO3)N2CCN(C)CC2)c1` (stereo not given), the activation is 5.73% (inactive).

Turning to `Cc1cccc2sc(N(CCCN(C)C)C(=O)CCS(=O)(=O)c3ccccc3)nc12`, the activation is 44.5% (active).

For `COc1ccc(N(CC(=O)NCCc2ccc(Cl)cc2)S(=O)(=O)c2c(C)nn(C)c2C)cc1`, the activation is 0.495% (inactive). With `Cc1ccc(N(C)C(=O)C2CCN(S(=O)(=O)c3ccc4c(c3)CCCN4C(=O)C3CCC3)CC2)cc1`, the activation is 5.77% (inactive). `O=C(Cc1ccc(Cl)cc1)NC(=S)Nc1ccccc1O`: the activation is 35.4% (active). The same measure for `Cc1ccccc1NC(=O)Cn1c(=O)n(CC2CCC(C(=O)NCCc3ccccc3)CC2)c(=O)c2ccccc21` (stereo not given): 0.988% (inactive); for `Cc1ccc(CNS(=O)(=O)c2ccc(-c3cc(C(F)(F)F)on3)s2)cc1`: 0.651% (inactive).

On to `O=C(NCc1ccccc1)c1cc(-c2cccc(Cl)c2)on1`, for which the activation was 3.77% (inactive). In the case of `CCc1nc2c(cnn2-c2ccc(C)cc2)c(=O)n1-c1ccc(C)cc1`, the activation is 5.84% (inactive). The same measure for `Cc1ccc(S(=O)(=O)NCCNC(C)c2ccc(Br)cc2)cc1` (stereo not given): 6.77% (inactive).
